High-throughput results deposited in PubChem BioAssay by National Center for Advancing Translational Sciences (NCATS).
D2 PAM-1 = human D2 receptor positive allosteric modulation; P14416; DiscoveRx D2 beta-arrestin cells, luminescence, 90 min; 100% = 57 uM dopamine signal; potentiation, % (test concentration not listed); 0.23% of 360,000 active; AID 624464; in the data active = potentiation above about 50%; inconclusive = mostly about 30% to 49%
Target sequence (P14416 whole entry, looked up): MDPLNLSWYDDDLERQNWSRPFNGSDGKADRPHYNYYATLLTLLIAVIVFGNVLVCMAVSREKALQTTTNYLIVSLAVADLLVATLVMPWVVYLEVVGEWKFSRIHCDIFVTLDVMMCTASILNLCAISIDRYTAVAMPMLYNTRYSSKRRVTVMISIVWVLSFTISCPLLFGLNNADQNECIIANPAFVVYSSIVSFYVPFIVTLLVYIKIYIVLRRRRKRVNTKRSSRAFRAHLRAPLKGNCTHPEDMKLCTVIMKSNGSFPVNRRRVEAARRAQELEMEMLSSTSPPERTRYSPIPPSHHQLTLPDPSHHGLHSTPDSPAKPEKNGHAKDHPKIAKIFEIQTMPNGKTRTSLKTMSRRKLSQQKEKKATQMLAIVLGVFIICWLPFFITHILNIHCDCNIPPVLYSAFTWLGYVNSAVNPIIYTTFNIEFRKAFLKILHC
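PathHunter D2 cells, attached overnight at 37 deg C, received compound in DMSO plus dopamine at EC20 (50 nM final) for 90 min at 37 deg C. Beta-arrestin recruitment was read as luminescence after 1 h with detection reagent at ambient temperature.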
D2 ag-1 = agonists of human D2 dopamine receptor (beta-arrestin); DiscoveRx PathHunter D2 beta-arrestin, luminescence, 90 min; 100% = 57 uM dopamine signal; activation, % (no concentration beside the values); 0.084% of 360,000 active; AID 624465; in the data active = activation above about 40%; inconclusive = between about 15% and that limit
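DiscoveRx PathHunter D2 beta-arrestin cells (2,100/well) attached overnight, then compound-stimulated 90 min at 37 C in HBSS/10 mM HEPES/0.1% Tween-20 buffer; beta-galactosidase complementation read by luminescence after 1 h at ambient temperature. Dopamine 57 uM final (EC100) as control.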
D2 antagonist = antagonists of human D2 dopamine receptor | P14416 | HEK293 TREx D2 cells, calcium flux, dopamine EC80 | inhibition, % at 10 µM | 2% of 340,000 active; in the data active = inhibition above about 30%; inactive = below that, where a call was filed
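Antagonism is scored as inhibition of an EC80 dopamine-evoked calcium signal in a force-coupled, tetracycline-inducible HEK293 T-REx D2 line, with compound present 180 s before agonist.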
D2 PAM-2 = positive allosteric modulators of human D2 dopamine receptor; P14416; HEK293 T-REx D2, calcium flux, EC20 dopamine potentiation; potentiation, % at 10 µM; 0.34% of 340,000 active; AID 485347;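 active = potentiation over 3 SD above the plate norm, cut at about 30% in these data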
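Potentiation of an EC20 dopamine calcium response measured kinetically over 180 s, after a preceding 180 s compound-only read flagging agonists. Cells: inducible Hek293 Trex D2 line, 4000/well, cultured overnight at 30 C before dye loading.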
D2 ag-2 = activates the human D2 dopamine receptor | HEK293 T-REx D2 cells, calcium flux agonist mode | activation, % at 2 µM | AID 485358 | 0.53% of 340,000 active;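 active = activation over 3 SD above normal in the single-dose calcium agonist read, cut at about 30% in these data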
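Calcium-flux readout, 1 cycle/sec over 180 s following compound pin transfer, in inducible HEK293 Trex D2 cells (force-coupled); dopamine controls included. Positive calcium responses during this window marked compounds as potential agonists.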
Large screens that a line does not name were inactive. In the library only some 2.4% were active in any assay of this set; here they are far more common.

CCOC(=O)c1c(CSc2ccccc2)n(C)c2cc(Br)c(O)c(CN(C)C)c12	none
CC(=O)N1C(C)(C)CC(=NOC(=O)c2ccccc2)CC1(C)C	none
Cc1nn(C)c(C(=O)NCc2ccc(Cl)cc2)c1Cl	D2 antagonist 44.4
COC(=O)c1ccc2nc(C3CCCCC3)c(Cc3cccc(Cl)c3)n2c1	none (no result: D2 antagonist, D2 PAM-2, D2 ag-2)
CN(C)CCCNC(=O)/C(=C\c1ccc(-c2cccc([N+](=O)[O-])c2)o1)NC(=O)c1ccccc1	D2 antagonist 37
CCOC(=O)CNC(=O)c1sc(NC(=O)/C=C/c2ccccc2)nc1C	D2 antagonist 33.8
Cc1cc(N2CCC(C(=O)NCCC(C)C)CC2)n2nc(C)c(-c3ccc(Cl)cc3)c2n1	none (no result: D2 PAM-1, D2 ag-1, D2 antagonist)
COc1cc2c(cc1OC)-c1nnnn1C(C)(C)C2	none
COc1ccc(C)c(NC(=O)NCCc2cnc[nH]2)c1	D2 antagonist 38
CCc1[nH]nc(C(=O)N2CCCC(Nc3cccc(F)c3)C2)c1C (stereo unspecified)	D2 PAM-1 75
Cc1ccc(C)c(N(CC(=O)NC2CCCC2)C(=O)CCC(=O)Nc2cc(C)on2)c1	D2 antagonist 36.3
COc1cccc(CNC(=O)c2ccc3c(c2)nc2n3CCOC2)c1OC	none (no result: D2 PAM-1, D2 ag-1, D2 antagonist)
O=C(Nc1cccc(F)c1)C1CCN(C(=O)NCc2ccccc2)CC1	none
NC(=O)C1(Nc2ccc(C(=O)O)cc2)CCCC1	none (no result: D2 antagonist, D2 PAM-2, D2 ag-2)
CC(=O)Nc1c(Cl)cc(Cl)c2c1Cc1cc(Cl)ccc1-2	none (no result: D2 antagonist, D2 PAM-2, D2 ag-2)
Cc1cc(C)cc(NC(=O)N2CCN(C)c3ncccc32)c1	none (no result: D2 PAM-1, D2 ag-1, D2 antagonist)
COC(=O)CCCCCNc1ccc(C(=O)OC)cc1N	D2 ag-2 37
COC(=O)Nc1nc2c(C)cccc2s1	D2 antagonist 38
CN(C)c1ccc(/C=N/NC(=O)CN2CCN(c3ccc(F)cc3)CC2)cc1	none (no result: D2 PAM-1, D2 ag-1)
COc1ccccc1OCC(O)CN1CCN(C(=O)c2ccccc2)CC1 (stereo unspecified)	D2 ag-2 33
Cc1ccc(C)c(OCCN2C(=O)NC3(CCc4ccccc4C3)C2=O)c1 (stereo unspecified)	D2 antagonist 33
O=C(NCc1ccccc1Cl)NC(=O)c1ccccc1	D2 antagonist 33
COC(=O)c1ccc(Cn2c(C)c(C(=O)Nc3cccc(Oc4ccccc4)c3)sc2=O)o1	none (no result: D2 antagonist, D2 PAM-2, D2 ag-2)
COC(=O)C(NC(=O)CCc1c(C)nc2c(-c3ccccc3)c(C)nn2c1C)C(C)C (stereo unspecified)	none (no result: D2 PAM-1, D2 ag-1, D2 antagonist)
CC(=O)Nc1ccc(-c2csc(NC(=O)CC(NC(C)=O)c3ccccc3)n2)cc1 (stereo unspecified)	D2 PAM-2 36.1
Cc1cc(C)cc(NC(=O)Cc2noc3ccccc23)c1	none (no result: D2 PAM-1, D2 ag-1, D2 antagonist)
COc1cc(/C=N/NC(=O)c2cccc3ccccc23)cc(OC)c1OC	D2 antagonist 30
COc1ccc(Cl)cc1N(C(=O)c1ccco1)C(C(=O)NC1CCCC1)c1cccnc1 (stereo unspecified)	none
CCSc1nnc(NC(=O)CCCOc2ccc(C)cc2)s1	none
COc1ccccc1Nc1nc(N)nc(CN2CCN(c3ccccc3F)CC2)n1	none
O=C(NC(=S)Nc1nc2c(s1)CCCC2)c1ccccc1	D2 antagonist 35
CC(C)(C)CC(=O)Nc1nnc(SCC(=O)N2CCCCC2)s1	D2 PAM-2 32
Cc1ccc(-c2nnc(SCC(=O)NCc3ccccc3)o2)cc1	none (no result: D2 PAM-1, D2 ag-1, D2 antagonist)
Cc1ccccc1NS(=O)(=O)c1ccc(C)c(NS(C)(=O)=O)c1C	D2 antagonist 32.8
Cc1noc(C)c1S(=O)(=O)NCCN1CCN(c2ccccc2)CC1	D2 antagonist 33, D2 ag-2 31
COc1ccc(N2CCN(Cc3nc(N)nc(Nc4ccccc4OC)n3)CC2)cc1	none
CN1/C(=C\C(=O)c2cccnc2)C(C)(C)c2ccccc21	D2 antagonist 32
COc1ccc(/C=C/C(=O)Nc2cccc(F)c2)cc1S(=O)(=O)N1CCOCC1	D2 antagonist 55.6
Cc1[nH]oc(=O)c1N=Nc1ccccc1	D2 PAM-1 57
CCN(CC)S(=O)(=O)c1ccc2c(c1)nc(SCC(=O)NC1CC1)n2-c1ccccc1OC	D2 antagonist 51 (no result: D2 PAM-2)
Nc1cc(C(F)(F)F)ccc1Nc1ccccc1	D2 antagonist 67
Cn1c(=NC(=O)COc2ccccc2)sc2cc(F)cc(F)c21	none
COc1ccc(C(OCC(O)CN(C)C2CCCCC2)c2ccc(OC)cc2)cc1 (stereo unspecified)	none
CSc1nc2ccccc2c(=O)n1C1CCCCC1	none
COc1ccc(CNC(=O)Cc2c(C)c3c(cc(C)c4c(C)coc43)oc2=O)cc1	none (no result: D2 PAM-1, D2 ag-1, D2 antagonist)
Cc1cc(NC(=O)Cn2ccsc2=N)c([N+](=O)[O-])cc1C	none
CCN1CCN(c2ccc(NC(=O)c3cccc(F)c3)cc2Cl)CC1	none
CCOCCCNC(=O)c1cnc2sc(N3CCCCC3)nn2c1=O	none (no result: D2 PAM-1, D2 ag-1, D2 antagonist)
N/C(=N\OC(=O)c1ccc(Cl)c(Cl)c1)c1ccccn1	D2 PAM-1 82.3
c1nc(N2CCCC2)c2[nH]cnc2n1	none
CCOC(=O)N1CCN(CC(O)COc2ccccc2C(C)CC)CC1 (stereo unspecified)	D2 antagonist 32
CCOC(=O)N1CCC(N2CCCC(C(=O)c3cc(C)c(OC)c(C)c3)C2)CC1 (stereo unspecified)	none (no result: D2 antagonist, D2 PAM-2, D2 ag-2)
CC(=O)NCCCC(=O)NNC1CC(=O)N(c2cccc(Cl)c2)C1=O (stereo unspecified)	D2 antagonist 37.1
Cc1ccsc1C=Nc1ccc(O)cc1	D2 PAM-1 75.0, D2 ag-1 inconclusive
Cc1ccc(-c2[nH]c(-c3ccc(Cl)cc3)nc2SCC(=O)NCC2CCCO2)cc1 (stereo unspecified)	D2 antagonist 61
CC1(C)CC(=O)C(C(C2=C(O)CC(C)(C)CC2=O)c2ccc([N+](=O)[O-])cc2)C(=O)C1 (stereo unspecified)	D2 antagonist 33
CC(C)CCCN1CCN=C1Nc1ccccc1	D2 antagonist 39
CC(C)(C)c1ccc(C(=O)NNc2ncnc3c2cnn3-c2ccc(Cl)cc2)cc1	none (no result: D2 PAM-1, D2 ag-1, D2 antagonist)
CCCCN(C(=O)Cc1cccc(F)c1)c1c(N)n(CCC)c(=O)[nH]c1=O	D2 antagonist 37
CC(=NCCc1c(C)[nH]c2ccc(C)cc12)C1=C(O)CC(c2ccccc2)CC1=O (stereo unspecified)	none
CCN(CC)S(=O)(=O)c1ccc2oc(C(=O)NCc3ccccc3OC)c(C)c2c1	none (no result: D2 PAM-1, D2 ag-1, D2 antagonist)
CCC(NC(=O)C1CCC1)c1ccc(C)cc1 (stereo unspecified)	D2 antagonist 37
COc1cccc(CN2CCN(Cc3cccc(Oc4ccccc4)c3)CC2)c1OC	none
